MARV entry inh: inhibitors of Marburg virus binding or cell entry. Potency, µM (highest dose often 37.8 µM), actives largely listed as inhibitors. Marburg virus pseudotyped entry inhibition, cell reporter. 1.8% of 300,000 active; calls by dose curve; tested in HEK293 cells
FMDV antiviral: antivirals against foot and mouth disease virus; FMDV antiviral cell-based qHTS; Potency, µM (doses to about 57.9 µM), usual class: inhibitors; 1.2% of 410,000 active; calls by dose curve; tested in HEK293T cells; also: read-out not given here; nearly all actives have a fitted effect of over 45% in size
HCMV antiviral: human cytomegalovirus inhibition; HFF cells, HCMV-luciferase reporter, 72 h; hits give low values; activity change, negative = inhibition, % at 57.5 µM; AID 1259415; 4.5% of 410,000 active; in the data active = activity change below about -60%; inconclusive = no clear call, values can overlap the other calls; inactive = above about -39%
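Inhibition of viral replication was scored as loss of reporter luminescence in HFFs infected with HCMV-luciferase (MOI 1 PFU/cell) for 72 h; compounds tested at 2 doses, normalized to buffer and Salinomycin controls.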
LASV entry inh: inhibitors of Lassa virus binding or cell entry; Lassa virus pseudotype entry inhibition, cell reporter; 1.2% of 300,000 active; Potency, µM (series often up to 37.9 µM), most hits filed as inhibitors; AID 540256; calls by dose curve; tested in HEK293 cells; also: nearly all actives have a fitted effect of over 50% in size
Vaccinia mCherry: vaccinia inhibition (mCherry reporter) | Vaccinia virus mCherry reporter infection, fluorescence | Potency, µM (titrated, usually from 36.5 µM), actives largely listed as inhibitors | 0.63% of 310,000 active | AID 720579; calls by dose curve; tested in A549 cells; also: nearly all actives have a fitted effect of over 35% in size
VACV Venus inh: vaccinia inhibition (Venus reporter) | Vaccinia virus Venus reporter expression, fluorescence | Potency, µM (top dose mostly 36.5 µM), actives largely listed as inhibitors | 0.46% of 330,000 active; calls by dose curve; tested in A549 cells; also: nearly all actives have a fitted effect of over 30% in size
Numbers stand for hits; - = inactive; ? = inconclusive; . = no result given; [ ] = another dose, or the depositor's remark. Hits are enriched below; roughly 6.5% of the tested compounds scored in any of these assays.

SMILES	MARV entry inh	FMDV antiviral	HCMV antiviral	LASV entry inh	Vaccinia mCherry	VACV Venus inh
COc1cc(/C=N/NC(=O)c2ccoc2C)ccc1O	?	-	-	-	-	-
C[C@H]1COC2=C1C(=O)C(=O)c1c2ccc2c1CCCC2(C)C	.	-	.	.	11.2µM	11.2µM
CCOC(=O)c1ccc(NC(=O)CCCc2nc(-c3ccccc3Cl)no2)cc1	-	-	-	-	-	-
O=C(NNc1c(Cl)cccc1Cl)c1sccc1Cl	-	-	-75	-	-	-
Cc1cc(Sc2nnc(N)s2)c2ccccc2n1	.	14µM	-108	.	.	.
COc1ccc(C(C#N)CC(=O)c2ccc(OC)c(OCc3ccccc3)c2)cc1OC (configuration not stated)	.	?	-70	.	-	?
C=CCc1cc(Cl)ccc1OCCCNC(C)C	?	-	-	?	-	-
CCOC(=O)[C@@H](C)NS(=O)(=O)N(Cc1ccccc1)[C@H](C(=O)OC)C(C)C	.	-	-	.	-	-
COc1cccc(CNC(=O)Cn2c(=O)c3cccn3c3ccccc32)c1	.	-	-65.7	.	.	.
N[C@@H](Cc1ccccc1)c1nnc(SCc2ccccc2F)o1	-	-	-	-	11.2µM	?
C=C(C)COc1ccc(-c2[nH]ncc2-c2ccc(OC)cc2)c(O)c1	.	-	-70	.	.	.
O=S1(=O)CCOC[C@H](Cc2ccccc2)N1Cc1ccc(F)cc1	.	-	-67	.	-	?
Cc1oc(=O)c(NC(=O)c2cccc(Cl)c2)cc1C(=O)c1ccccc1	?	-	-84	-	.	.
COc1ccc(NS(=O)(=O)c2cc(NC(=O)C(CC(C)C)NC(N)=O)ccc2N2CCOCC2)cc1 (configuration not stated)	.	-	-68	.	.	.
COc1ccc(NS(=O)(=O)c2cc(NC(=O)c3ccc(=O)[nH]c3)ccc2C)cc1	.	-	-	.	.	.
CC(=O)c1c(C)n(-c2ccc(Cl)cc2)c2ccc(O)cc12	-	-	-	-	?	-
O=C(N/N=C/c1cn(Cc2ccccc2)c2ccccc12)c1cccnc1	4.5µM	-	-	?	-	-
Cc1c(C(=O)NCc2ccc(C(C)C)cc2)sc(=O)n1Cc1ccc(S(=O)(=O)N(C)C)cc1	.	11µM	-68	.	-	-
S=C(Nc1cccc(Cl)c1)N(CCCN1CCCC1)Cc1cccn1Cc1ccc(Cl)cc1	?	-	-79	?	?	?
O=C(CSc1cn(CCNC(=O)c2cccc(C(F)(F)F)c2)c2ccccc12)Nc1ccc2c(c1)OCCO2	?	25.1µM	-82.8	?	?	?
COc1ccc(OC)c(CNS(=O)(=O)c2c(C(=O)N3CCCCCC3)c(C)n(C)c2C)c1	.	-	-	-	-	-
CN(Cc1ccco1)Cc1ccc(O)c2ncccc12	.	-	.	.	.	.
COc1cccc(N2CCN(C(=O)C3CCCN(S(=O)(=O)c4ccc(Br)s4)C3)CC2)c1 (configuration not stated)	?	17.8µM	-	?	-	-
COc1ccc2c(c1)c(C(=O)O)c(C)n2-c1ccc(Cl)cc1	.	-	-63	.	.	.
O=C(C1=C[C@H](c2ccc(Br)cc2)C[C@H](OCCCCO)O1)N1CCN(Cc2ccc3c(c2)OCO3)CC1	.	-	.	.	?	?
SMILES	MARV entry inh	FMDV antiviral	HCMV antiviral	LASV entry inh	Vaccinia mCherry	VACV Venus inh
COc1cccc(CN(C)C(=O)c2cnn(-c3nccc(-c4ccc5c(c4)OCO5)n3)c2C)c1	.	-	.	.	-	-
CCCCCCn1c(NCC)nc2c1c(=O)n(C)c(=O)n2C	?	?	-89	?	.	?
Cc1nnc(-c2cccc(Br)c2)c2cn(-c3ccc(Br)cc3)nc12	?	?	-73	?	-	?
CCN1C(=NCc2ccco2)N[C@@H](c2ccccc2)[C@H](C(=O)OC)[C@H]1C	-	.	.	.	.	.
COc1ccc(CNc2ncnc3sccc23)cc1	?	?	-73	-	-	-
CCc1ccc(C(=O)NNc2ccc(C)c(Cl)c2)cc1	?	-	-	?	?	-
COc1c(-c2coc3cc4c(cc3c2=O)CC(O)C(C)(C)O4)ccc2c1C=CC(C)(C)O2 (configuration not stated)	.	2.24µM	.	.	11.2µM	11.2µM
CCc1nc(N2CCN(C(=O)c3ccco3)CC2)c(C#N)c2c1COC(C)(C)C2	-	-	-	?	?	-
COc1cc(CN2CCOc3ccc(CN4CCC(Oc5cccnc5)CC4)cc3C2)ccc1F	.	?	.	.	-	-
O=C(c1ccc(-c2cccc(C(F)(F)F)c2)o1)N1CCCCCCC1	-	-	-	-	-	-
CCOc1ccc(NC(=O)c2cc(OC)nc3ccccc23)cc1	-	-	-64	?	-	-
O=C1NC(c2cccc3ccccc23)Nc2ccc(Cl)cc21 (configuration not stated)	?	-	-73	?	?	11µM
CCCn1c(C)nc2c(c1=O)c1nc3ccccc3nc1n2CCC1=CCCCC1	23.1µM	?	-	?	.	.
CC1CCN(S(=O)(=O)c2ccc3c(ccc(=O)n3CC(=O)NCc3ccc(Cl)cc3)c2)CC1	.	-	-	-	-	-
COc1cc(OC)c(OC)cc1/C=c1\[nH]c(=O)/c(=C/c2cc(OC)c(OC)cc2OC)[nH]c1=O	.	.	.	.	-	-
Cc1c(NC(=O)c2cc(-c3cccc(O)c3)on2)c(=O)n(-c2ccccc2)n1C	?	-	-	-	-	-
O=C(Nc1ccc(S(=O)(=O)N2CCCCCC2)cc1)c1[nH]ncc1[N+](=O)[O-]	.	.	-86.7	.	.	.
Cc1nnsc1C(=O)NC1CCCc2c1cnn2-c1ccccc1F (configuration not stated)	?	?	-87	0.5µM	-	-
C[C@@H]1C[C@@H](CC(=O)NCC2Cc3cccc(-c4ccncc4)c3O2)NC(=S)N1 (some centres not stated)	.	-	.	.	-	-
Cc1cc(=O)c2c(O)c3c(O)cc(O)c4c5c(O)cc(O)c6c(O)c7c(=O)cc(C)c8c1c2c(c34)c(c65)c78	.	-	.	.	-	-
O=C(c1cccs1)N1C[C@@H](n2cc(C3CC3)nn2)[C@@H](O)C[C@@H]1c1ccc(Cl)cc1	.	.	.	-	.	.
CN(C)CCNc1nccc(N2CCN(C)CC2)n1	.	.	.	.	-	-
Fc1ccc(/C=C2\CCCC3=C2Nc2ncnn2C3c2ccc(F)cc2)cc1 (configuration not stated)	?	?	-	?	?	18µM
CCCS(=O)(=O)c1snnc1C	-	-	-72	-	-	-
CC(C)(O)C#Cc1ccc(CN2CCCC(CO)(Cc3cccc(Cl)c3)C2)cc1 (configuration not stated)	?	-	-82.0	?	.	.
O=C1c2cccc3cccc(c23)C(=O)N1CCO	.	-	?	.	-	-
CCc1ccc2c(Cl)c(C(=O)N/N=C/c3c[nH]c4ccccc34)sc2c1	?	-	-	10µM	.	?

Bioassay records as filed in PubChem.
